Measurements from PubChem BioAssay AID606 (Columbia University Molecular Screening Center, 2007).
The campaign covered roughly 52,000 compounds. Fewer than 10 were called active.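 The calls were made as follows: active = IC50 under 40 µM in the dose-response test; inactive = IC50 of 40 µM or more, or never dose-tested.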 Not all results are given here.

The compounds below were run against Tyrosine-protein phosphatase non-receptor type 22 (Homo sapiens) (UniProt Q9Y2R2) (assay: LYP phosphatase inhibitors, primary screen, biochemical, DiFMUP fluorescence, recombinant catalytic domain, 10 µM (AID 606)). Settings: at 10 µM, active compounds read high.
Chain of Tyrosine-protein phosphatase non-receptor type 22 (Homo sapiens) (Q9Y2R2 whole entry, looked up, the tested form may be a part): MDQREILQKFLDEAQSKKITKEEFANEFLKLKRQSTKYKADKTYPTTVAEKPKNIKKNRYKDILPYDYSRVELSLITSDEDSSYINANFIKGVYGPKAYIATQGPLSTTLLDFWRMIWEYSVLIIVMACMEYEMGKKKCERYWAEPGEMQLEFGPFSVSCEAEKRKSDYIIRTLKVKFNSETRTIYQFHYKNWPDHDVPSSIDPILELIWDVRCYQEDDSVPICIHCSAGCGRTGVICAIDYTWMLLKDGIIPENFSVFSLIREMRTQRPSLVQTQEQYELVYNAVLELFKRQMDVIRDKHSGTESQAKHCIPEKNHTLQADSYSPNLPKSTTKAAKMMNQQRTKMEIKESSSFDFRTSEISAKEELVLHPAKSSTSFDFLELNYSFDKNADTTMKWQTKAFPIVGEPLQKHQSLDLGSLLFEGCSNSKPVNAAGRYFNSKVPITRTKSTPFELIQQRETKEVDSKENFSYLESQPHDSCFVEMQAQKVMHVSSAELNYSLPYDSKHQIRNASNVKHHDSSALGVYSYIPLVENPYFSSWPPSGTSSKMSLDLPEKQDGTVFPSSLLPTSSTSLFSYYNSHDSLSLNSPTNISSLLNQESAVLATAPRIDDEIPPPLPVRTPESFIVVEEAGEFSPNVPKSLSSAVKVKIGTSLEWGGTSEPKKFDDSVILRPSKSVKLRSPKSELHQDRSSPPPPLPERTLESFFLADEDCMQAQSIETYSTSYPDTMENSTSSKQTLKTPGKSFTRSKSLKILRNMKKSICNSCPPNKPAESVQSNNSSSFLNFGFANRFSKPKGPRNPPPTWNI

inhibition, inactive:
COCC(C)n1c(C)cc(C(=O)COC(=O)c2ccc3ncsc3c2)c1C (centres undefined) -12.6%, CCCn1cnc2cc(NCc3ccccn3)ccc21 6.61%, NC(=O)c1ccccc1NC(=O)CCCN1C(=O)CCC1=O 14.4%, CCN(CC)c1ccc(C(=O)OCC(=O)N2CCN(c3ccccc3)CC2)cc1 0.55%, COc1ccc(N(CC(=O)Nc2ccc(OC)c(Cl)c2)S(=O)(=O)c2c(C)noc2C)cc1 6.18%, CCOC(=O)C1CCN(C(=O)COc2ccc(N(C)S(=O)(=O)c3cccs3)cc2)CC1 4.68%, CC1(C)Cc2c(C#N)c(NCCCO)nc(-c3ccccc3)c2CO1 -2.42%, CSc1nc(-c2ccco2)nn1S(=O)(=O)c1ccccc1 -1.38%, CCN(CC)Cc1cc2ccccc2c2c1COC2 0.09%, c1ccc(CCNc2ncnc3c2nnn3Cc2ccccc2)cc1 -4.3%, COc1cccc(OC)c1OCC(O)CN1CCN(c2ccccc2)CC1 (centres undefined) 2.34%, CC#CCCCC(=O)Nc1cc(OC)nc(OC)n1 3%, CN1C(=O)C(C(=O)NC(C)(C)C)C2c3ccccc3OC13CCCCC23 (centres undefined) -15%, CC(C)N(Cc1nc(-c2ccccc2)no1)S(=O)(=O)c1ccccc1 1.55%, COc1cccc(NC(=O)c2ccc(CN3CCOCC3)cc2)c1 8.87%, Cc1nc2nc(-c3cccnc3)nn2c(C)c1Cl 14.4%, CCc1cc(C(=O)Nc2ccccc2)cs1 0.95%, CC(C)n1c(C(O)c2ccc3c(c2)OCO3)nc2ccccc21 (centres undefined) 5.85%, COc1cccc2cc(-c3cn4cccc(C)c4n3)c(=O)oc12 -3.29%, CCCn1c(CN2CCCCC2CC)nc2c1c(=O)n(C)c(=O)n2C (centres undefined) -4.26%, CC(=O)NC(CCS(C)(=O)=O)C(=O)Nc1ccccc1Cl (centres undefined) 1.63%, CS(=O)(=O)N(CC(=O)Nc1ccc2c(c1)OCCO2)c1ccc2c(c1)OCO2 23.4%, COc1ccc(N2CCN(C(=O)C(Cc3ccccc3)n3cccc3)CC2)cc1 (centres undefined) -12.6%, CCN(CC)C(c1ccc(F)cc1)c1nnnn1C1CCCCC1 (centres undefined) 3.34%, NC(=O)NC(=O)COC(=O)CCCc1c[nH]c2ccccc12 1.43%, Cc1noc(NS(=O)(=O)c2ccc(NC(=O)CSc3ncccn3)cc2)c1C 11.6%, COc1ccc(C(CNC(=O)c2cc(C)oc2C)N2CCOCC2)cc1 (centres undefined) 10.4%, CC(C)(C)NC(=O)CN(C(=O)c1ccc(CN2CCOCC2)o1)c1ccc2c(c1)OCCO2 -2.48%, N#CCCN(C(=O)c1ccco1)c1ccccc1 9.22%, Cc1ccc(NC(=O)c2ccc(S(=O)(=O)NCC3CCCO3)cc2)cc1 (centres undefined) 15.7%, O=C(CN1CCN(S(=O)(=O)c2ccc(Br)cc2)CC1)Nc1ccc2c(c1)OCO2 14.6%, O=C(NCC1CCCO1)[C@@H]1CSC2c3ccccc3C(=O)N21 (some centres undefined) -1.83%, O=C(CSc1nnc(-c2ccccn2)n1Cc1ccco1)c1ccc(-c2ccccc2)cc1 -10.3%, O=C(CCc1ccccc1)Nc1nnc(-c2cccs2)o1 -13%, COc1ccc(C(=O)N2CC(=O)N(CCc3ccccc3)C(=O)C2)cc1OC 9.04%, O=C(C1CCN(S(=O)(=O)N2CCOCC2)CC1)N1CCOCC1 2.43%, CC1CN(Cc2nc3c(c(=O)n(C)c(=O)n3C)n2CC(=O)c2ccccc2)CC(C)O1 (centres undefined) -0.17%, COc1ccc(-n2c(=O)[nH]cc(C(=O)N3CCCc4ccccc43)c2=O)cc1 2.14%, O=C(NCc1ccco1)C1CCN(S(=O)(=O)c2cccc3cccnc23)CC1 4.72%, CCCCn1c2c(c(=O)n(C)c1=O)C(c1ccc(OC)cc1)N1CCCCCC1=N2 (centres undefined) -3.4%, Cc1ccc(S(=O)(=O)NCCC(=O)NCc2ccccc2)cc1 7.96%, CC1CCc2sc3nc(NCc4ccco4)n4ncnc4c3c2C1 (centres undefined) 2.11%, C=CCn1c(NCCO)nc2sc3c(c2c1=O)CCC3 11.6%, OCCn1nc2c3ccccc3nc-2n(-c2ccccc2)c1=S 3.81%, O=C(Nc1c(C(=O)N2CCOCC2)cnn1-c1ccccc1)c1ccccc1 1.38%, COc1ccc2c(c1)C1(Nc3ccccc3-c3nc4ccccc4n31)C(=O)N2C (centres undefined) 7.56%, C1CCc2c(nnc3c2-c2nonc2CC3)C1 11.1%, CSc1nc2c(c(=O)n1Cc1ccccc1)SC(C)C2 (centres undefined) 0.73%, Cn1c(SCC(=O)N2CCCCC2)nnc1-c1ccc(S(=O)(=O)N2CCOCC2)cc1 13.4%, CC(C)(C)NC(=O)C(OC(=O)Cn1nnc(-c2ccc(F)cc2)n1)c1ccncc1 (centres undefined) 1.61%, O=C(c1cc2ccccn2n1)N1CCN(c2ccccn2)CC1 7.66%, CN1C(=O)C(O)(CC(=O)c2ccccn2)c2cc(Br)ccc21 (centres undefined) 4.59%, COc1cc2ccccc2cc1C(=O)Nc1ccccc1N1CCN(S(C)(=O)=O)CC1 6.41%, CC(=O)c1c(N2CCN(c3ccccc3)CC2)nc(=S)n(-c2ccccc2)c1C 3.4%, Cn1c(CCNC(=O)c2cccs2)nnc1SCC(=O)N1CCN(c2ccccc2)CC1 6.14%, CCN1C(=O)C(O)(CC(=O)c2cc(C)ccc2C)c2ccccc21 (centres undefined) 11.7%, CCOC(=O)c1cc2n(n1)C(C(F)(F)C(F)(F)F)CC(C)N2 (centres undefined) 15.7%, O=C(C1CCN(c2nnc(-n3cccc3)s2)CC1)N1CCN(c2cccc(C(F)(F)F)c2)CC1 -2.18%, NC(=O)CN(c1ccc(Cl)cc1)S(=O)(=O)c1ccccc1 -12.5%, COc1ccc(N(CC(=O)N2CCc3ccccc3C2)S(=O)(=O)c2c(C)nn(C)c2C)cc1 -0.55%, O=C(NCc1ccccc1)c1ccc(COCC(F)(F)F)o1 11.7%, CCN1C(=Nc2ccc(Cl)cc2)SC/C1=C\C(=O)OC 6.44%, COc1ccc(C2CC(c3cccc(C)c3)n3ncnc3N2)cc1 (centres undefined) 16.6%, CC1CCC(NC(=O)CN2C(=O)C3CCCN3c3ncc(Cl)cc32)CC1 (centres undefined) -36.6%, Cc1cc(N2CCN(C(c3ccccc3)c3ccc(Cl)cc3)CC2)n2ncnc2n1 (centres undefined) 3.46%, O=C(Nc1ccccn1)C1CCN(S(=O)(=O)c2cccs2)CC1 4.65%, COc1ccc(CCNC(=O)CC2Oc3ccc(Cl)cc3NC2=O)cc1OC (centres undefined) -7.5%, CC(=O)Nc1ccc(C(=O)OCCC(C)C)cc1 -3.58%, Cc1nc2ccc(S(=O)(=O)NCC(=O)N(C)Cc3ccco3)cc2s1 4.87%, CNC(=O)c1ccccc1NC(=O)c1cccc(S(=O)(=O)N2CCC(C)CC2)c1 -7.79%, CCc1ccc2c(COn3nnc4ccc(S(=O)(=O)N(C)C)cc43)cc(=O)oc2c1 -1.03%, CCCSCCCNC(=O)CC1Oc2ccccc2NC1=O (centres undefined) 2.3%, Cc1cccc(Nc2ncnc3nc[nH]c23)c1 -1.47%, CCOCCCNCc1ccc(OC)c(OC)c1 6.63%, CCOC(=O)C1CCN(C(=O)CN(c2cccc(OC)c2)S(=O)(=O)c2ccccc2)CC1 -2.95%, COc1ccccc1OCCC(=O)OCCN1C(=O)c2ccccc2C1=O -6.96%, O=C(Cn1cnc2ccccc2c1=O)N1CCN(Cc2ccccc2)CC1 15.4%, CC(C)(C)c1ccc(S(=O)(=O)N2CCCCC2C(=O)NCc2ccccn2)cc1 (centres undefined) 11%, CCOc1ccc(NC(=O)CSc2nnc(-c3ccccn3)n2N)cc1 6.01%, Cc1c(NC(=O)C2CCCN(S(=O)(=O)c3cnc[nH]3)C2)c(=O)n(-c2ccccc2)n1C (centres undefined) 8.93%, COc1ccc2c(C)cc(SCC(=O)N3CCOCC3)nc2c1 8.83%, Cc1cc(=O)[nH]c(SCC(=O)c2ccc(C(C)C)cc2)n1 10.2%, COC(=O)C1=C(C)n2nnnc2NC1c1cc2ccccc2o1 (centres undefined) 12.9%, COc1cccc(NC(=O)CN(c2cccc(F)c2)S(C)(=O)=O)c1 -7.34%, Cc1cc(C)c(S(=O)(=O)N(C)Cc2cnn(C)c2)c(C)c1 7.74%, Cc1ccc(-c2cc(C(=O)NCc3ccccn3)no2)cc1 6.16%, CC1(C)Cc2ccccc2-c2nnc(-c3ccc(O)cc3)n21 5.6%, COc1ccc(C(=O)N2CCN(c3ccc(C)cc3)CC2)cc1OC -3.18%, CCNC(=O)CC1C(=O)N(c2ccccc2)C(=O)N1CCC(C)C (centres undefined) 5.24%, COc1ccccc1-n1c(CNC(=O)c2ccco2)nnc1SCC(=O)Nc1nccs1 3.45%, CCOC(=O)Cn1c(=N)n(Cc2ccccc2)c2ccccc21 -0.97%, Cn1c(CN2CCOCC2)nc2cc(NC(=O)c3ccccc3Cl)ccc21 10.7%, Cc1cc(C)n2nc(C(=O)Nc3ccccc3N3CCOCC3)nc2n1 15.1%, CCCn1c(N)c(C(=O)CN2CCN(S(=O)(=O)c3cccs3)CC2)c(=O)[nH]c1=O -0.47%, CCCN(c1ccc(OCC)cc1)c1ncnc2nc[nH]c12 16.1%, CC1(C)Cc2c(sc(NC(=O)c3ccco3)c2C#N)CO1 4.29%, CC(=O)c1ccc(OCCCC(=O)n2nnc3ccccc32)cc1 14.1%, Cc1cc(C(F)(F)F)nc(SCC(=O)Nc2ccccc2)n1 0.2%, C=CCSc1nc(C)c(CC(=O)OCCCC)c(=O)[nH]1 2.59%, CCOC(=O)c1oc2c(CN3CCCCC3C)c(O)ccc2c(=O)c1-c1ccc(OC)c(OC)c1 (centres undefined) 15.8%, CC(=O)NC(c1ccccc1)c1nc2ccccc2[nH]1 (centres undefined) -1.04%, CCCn1c(NCc2ccco2)nc2ccccc21 11.7%, COc1ccc(CCNc2cc(=O)[nH]c(N)n2)cc1 16.4%, COC(=O)c1ccc(CSc2nc3scc(-c4cccs4)c3c(=O)[nH]2)o1 3.74%, COc1ccc(NC2CCN(C3CC(=O)N(c4ccc(F)c(Cl)c4)C3=O)CC2)cc1 (centres undefined) 4.79%, COc1ccc(CC(=O)N2CCN=C2SC)cc1 7.94%, O=S(=O)(Nc1ccc2c(c1)oc1ccccc12)N1CCCC1 -2.32%, Cc1ccc(S(=O)(=O)/N=C(/Nc2nc(C)cc(C)n2)N2CCOCC2)cc1 2.14%, Cc1nnc(NCc2ccco2)c2ccccc12 5.7%
